Records with an inconclusive call do not appear. Active and inactive are the calls of the source. Calls follow the shape of the dose curve; as a rule, active = well fitted curve in the direction sought with a large enough effect; inconclusive = small, poorly fitted or top-dose-only effect, or another doubt; inactive = no such curve, though single readings can be large; an effect the other way counts as inactive or inconclusive.
Tests used:
[1] = target: Cellular tumor antigen p53 (Homo sapiens) (UniProt P04637); test: Primary qHTS for small molecule compounds that upregulate eGFP-tagged delta133p53alpha (in N-terminal) cells. (AID 2060322); conditions: NCI-H358 eGFP-delta133p53alpha fluorescence, 24 h; activation: active compounds read high;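 also: cells pre-induced with doxycycline then dosed without doxycycline; series mostly up to about 56 µM; 0% = DMSO vehicle and 100% = reference activator; nearly all actives have a fitted effect of over 75% in size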
Procedure, shortened: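 NCI-H358 cells pre-induced 24 h with 10 ng/ml doxycycline for eGFP-delta133p53alpha, plated dox-free and exposed 24 h at 37C to titrated compounds. Fixed, Hoechst-stained; gated GFP peak intensity by laser scanning cytometry, normalized to DMSO (0%) and 57.5 uM 5-azacytidine (100%).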

[2] = target: Aldehyde dehydrogenase, mitochondrial (Homo sapiens) (UniProt P05091); test: qHTS for Inhibitors of the Aldehyde Dehydrogenase Family (ALDH2) Primary screen (AID 2061308);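 also: plate controls were vehicle for no effect and reference inhibitor for full effect; nearly all actives have a fitted effect of over 55% in size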
[3] = target: Retinaldehyde dehydrogenase 3 (Homo sapiens) (UniProt P47895); test: qHTS for Inhibitors of the Aldehyde Dehydrogenase Family (ALDH1A3) Primary screen (AID 2061315);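 also: plate controls were DMSO vehicle for no effect and reference inhibitor for full effect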

Sequence of Cellular tumor antigen p53 (Homo sapiens) (P04637 whole entry, looked up): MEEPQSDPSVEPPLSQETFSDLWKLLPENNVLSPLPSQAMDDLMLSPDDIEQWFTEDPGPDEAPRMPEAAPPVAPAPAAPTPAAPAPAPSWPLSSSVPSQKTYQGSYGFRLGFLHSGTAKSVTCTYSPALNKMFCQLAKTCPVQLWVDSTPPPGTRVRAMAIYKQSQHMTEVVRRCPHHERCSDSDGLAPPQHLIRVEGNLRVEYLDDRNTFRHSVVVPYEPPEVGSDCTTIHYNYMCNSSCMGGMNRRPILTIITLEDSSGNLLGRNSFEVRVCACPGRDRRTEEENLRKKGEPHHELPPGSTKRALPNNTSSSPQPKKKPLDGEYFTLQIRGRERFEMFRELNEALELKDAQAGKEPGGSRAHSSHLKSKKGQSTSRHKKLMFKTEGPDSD

Cc1cnc(NC(=O)Nc2cc(Br)c(C)cc2OCC2CNCCO2)cn1 (stereo unspecified)
inactive: activation [1] 11.6% | Potency [2] | Potency [3]

Cc1nc(N2CCN(C(=O)c3ccco3)CC2)c2c3c(sc2n1)CCCC3
inactive: activation [1] -12.9% | Potency [2] | Potency [3]

CCOC(=O)c1ccc(OCCC2CCN(c3ccc(C)nn3)CC2)cc1
inactive: activation [1] -17.9% | Potency [2] | Potency [3]

C=C(CCO)C(=O)OCC1OCC(OC(=O)C(=C)CCO[C@@H]2O[C@H](COC(=O)C(=C)CCO[C@@H]3O[C@H](CO)[C@@H](O)[C@H](O)[C@H]3O)[C@@H](O)[C@H](O)[C@H]2O)C(O)C1O (stereo partly specified)
inactive: activation [1] 11.5% | Potency [2] | Potency [3]

CC[C@H](C)[C@H](NC(=O)[C@H](Cc1ccc(O)cc1)NC(=O)[C@@H](N)C(C)C)C(=O)N[C@@H](Cc1cnc[nH]1)C(=O)N1CCC[C@H]1C(=O)N[C@@H](Cc1ccccc1)C(=O)O
inactive: activation [1] 0.333% | activity change, negative = inhibition [2] 0.0903% [at 5.59 µM] | activity change, negative = inhibition [3] 1.7% [at 5.59 µM]

CC(=O)O[C@@H]1[C@@H](O)[C@H](C)O[C@@H](O[C@H]2[C@@H]3C=CO[C@@H](O[C@@H]4O[C@H](CO)[C@@H](O)[C@H](O)[C@H]4OC(C)=O)[C@@H]3[C@@]3(CO)O[C@@H]23)[C@@H]1OC(=O)/C=C/c1ccc(O)cc1
inactive: activation [1] -17.6% | Potency [2] | Potency [3]

COc1cc(C)c(C(=O)O[C@H]2[C@@H](OC(C)=O)[C@H](n3ccc(=O)[nH]c3=O)O[C@@H]2CO)c(OC)c1
inactive: activation [1] -10.7% | Potency [2] | Potency [3]
